# Results taken from publication PMC5836133, “The intracellular immune receptor Rx1 regulates the DNA-binding activity of a Golden2-like transcription factor”.
# Over roughly 16,000 sequences, “e-score” has its median near -0.044; the highest 2% begin near 0.38. This is one part of a sample in which the highest values are shown more often than they occur.
# Biological target: T1, GST-NbGlk1(82-244) (Nicotiana benthamiana)
# T1 chain: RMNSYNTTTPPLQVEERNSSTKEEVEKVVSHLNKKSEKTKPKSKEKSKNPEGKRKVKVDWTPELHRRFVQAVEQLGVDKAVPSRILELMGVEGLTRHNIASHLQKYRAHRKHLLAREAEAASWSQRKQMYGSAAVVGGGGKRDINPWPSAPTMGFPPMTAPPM
# Experiment: protein-binding microarray; NbGlk1 is a Golden2-like transcription factor of Nicotiana benthamiana; high values mean tight binding
# Settings: protein: recombinant; tags: GST (pTH6838); dsDNA, one strand shown
row,Sequence,binding signal [E-score]
1,ATCTGCGC,0.317 ± 0.0626
2,CAATATCC,0.337 ± 0.0344
3,ATTACCCC,0.247 ± 0.0858
4,AAAAAAAT,0.286 ± 0.0488
5,ATCCTCGA,0.224 ± 0.0852
6,AAATCCGT,0.401 ± 0.0483
7,AATCTAAT,0.412 ± 0.0116
8,AATAGGAT,0.218 ± 0.15
9,AAAATCGC,0.405 ± 0.00862
10,ATTCTTGG,0.242 ± 0.0219
11,AATCCATG,0.381 ± 0.0124
12,ACGAAAAT,0.272 ± 0.0271
13,ATTGCGGG,0.26 ± 0.0952
14,AATCCAGC,0.364 ± 0.00724
15,ACGGGGAT,0.214 ± 0.115
16,ATAAGATC,0.33 ± 0.000581
17,ATATGAGA,0.231 ± 0.0943
18,ATATTTGC,0.338 ± 0.0673
19,ATCACATA,0.212 ± 0.0312
20,ATCTGGAA,0.351 ± 0.0575
21,AGGAGAAT,0.267 ± 0.0583
22,ATATATAC,0.227 ± 0.00145
23,AGGATATG,0.301 ± 0.025
24,AATATAAA,0.254 ± 0.107
25,AGGAGATC,0.382 ± 0.00924
26,AAAATCAG,0.381 ± 0.0189

row,Sequence,binding signal [E-score]
1,ATATTATA,0.279 ± 0.00302
2,AGATATCA,0.434 ± 0.0219
3,AATCCTGT,0.371 ± 0.0247
4,AAATTACC,0.252 ± 0.0504
5,AAACGGAT,0.245 ± 0.00295
6,ATTCCGCA,0.238 ± 0.0649
7,AATCTTAA,0.411 ± 0.0114
8,ACCGAAAT,0.338 ± 0.0315
9,ATTCTATC,0.261 ± 0.0903
10,ATCGTCAA,0.231 ± 0.0882
11,AGGATTAC,0.449 ± 0.00837
12,AATCCCCC,0.215 ± 0.101
13,AGATACCT,0.216 ± 0.0648
14,AAGATCGC,0.398 ± 0.00727
15,ATATTGAG,0.214 ± 0.00643
16,AAATCGCG,0.4246 ± 0.00159
17,ACGGAATA,0.264 ± 0.0173
18,ATTCTCGG,0.229 ± 0.0773
19,AAATCGAT,0.336 ± 0.0651
20,ACAATCCT,0.302 ± 0.0343
21,ATTACGGA,0.366 ± 0.0276
22,CAGATCCC,0.266 ± 0.0242
23,AAAGATAT,0.342 ± 0.0309
24,ATATCATG,0.373 ± 0.00698
25,AGAGAAAT,0.241 ± 0.00888
26,ATTCTTAA,0.276 ± 0.0327

row,Sequence,binding signal [E-score]
1,ACATGGAT,0.276 ± 0.0921
2,AATCCCGT,0.366 ± 0.0273
3,ACTTAGAT,0.257 ± 0.118
4,AAATCGTC,0.354 ± 0.0288
5,ATATATTA,0.229 ± 0.0313
6,AAATTTGC,0.224 ± 0.0355
7,AATCTATG,0.38 ± 0.0331
8,AACCAGAT,0.301 ± 0.00304
9,ATCTCATC,0.312 ± 0.051
10,AGTATCCA,0.265 ± 0.00779
11,ACCTGGAT,0.224 ± 0.0187
12,AGCAAGAT,0.309 ± 0.0213
13,ATCAGATC,0.35 ± 0.0204
14,ATCCACAA,0.29 ± 0.0043
15,AATCTCCA,0.389 ± 0.05
16,ATCACAGA,0.217 ± 0.141
17,ATTAGATA,0.304 ± 0.0251
18,ATTACAAC,0.257 ± 0.0217
19,AAATCCCT,0.354 ± 0.00608
20,CAAATCTA,0.412 ± 0.0148
21,AAAATTCG,0.282 ± 0.0182
22,AGATTGCG,0.4943 ± 0.000727
23,AACATAAT,0.233 ± 0.0831
24,AATCTTGC,0.3479 ± 0.00119
25,ATCTCCTA,0.337 ± 0.0176
26,ATATTCAA,0.213 ± 0.11

row,Sequence,binding signal [E-score]
1,AATGGATA,0.3 ± 0.0974
2,AAAAAATC,0.439 ± 0.0166
3,AATCTTCC,0.361 ± 0.0433
4,ATCTCTGC,0.311 ± 0.0301
5,ATGAGATC,0.369 ± 0.0039
6,ATCCGCTG,0.261 ± 0.0225
7,AATTTCAT,0.238 ± 0.0823
8,AGATCTGC,0.411 ± 0.029
9,AATCTACA,0.401 ± 0.0303
10,AAAATCTT,0.447 ± 0.0196
11,ATAGATAT,0.394 ± 0.0151
12,CAATCTAA,0.351 ± 0.0122
13,CAGAGATC,0.312 ± 0.0606
14,AGTATCAG,0.272 ± 0.0918
15,ATACGCTA,0.239 ± 0.0564
16,AATCGCAG,0.224 ± 0.0787
17,AATCGTTG,0.203 ± 0.0845
18,AATCTCCT,0.4008 ± 0.00273
19,ATCCTCAA,0.322 ± 0.0217
20,AGAAAAAT,0.252 ± 0.0352
21,ATTCTTTA,0.258 ± 0.0767
22,CAATCTCG,0.404 ± 0.00662
23,ACAAGGAT,0.227 ± 0.00244
24,ATCTGTAA,0.331 ± 0.0244
25,AAATCTAC,0.441 ± 0.0198
26,ACACAATA,0.226 ± 0.0401
